Activity calls are given as the source filed them.
Columns and labels:
[1] = tested on: PRMT1 (protein arginine N-methyltransferase 1); test: PRMT1 binders on small-molecule microarrays, primary screen, biochemical, small-molecule microarray, 635 nm fluorescence (AID 1088); conditions: small-molecule microarray binding, higher = more signal;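 also: binding of Prmt1 protein to compounds spotted on small-molecule microarray slides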
[2] = yeast growth modulation, basal conditions, primary screen, YJM789 clinical isolate, OD600, 24 h (AID 1089);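 also: growth of clinical yeast isolate S. cerevisiae YJM 789 seeded 1000 cells per well; test concentration not given here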; conditions: S. cerevisiae YJM789 growth, higher = more signal, called active from +8 up or from −8 down
[3] = fission yeast growth modulation, primary screen, strain 972, OD600, 24 h, no modulator (AID 1090);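 also: basal condition with compound alone and no growth modifier present; test concentration not given here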; conditions: S. pombe 972 growth, higher = more signal, called active from +8 up or from −8 down
[4] = S. cerevisiae growth modulation with rapamycin, primary screen, strain BY4716, OD600, 96 h (AID 1091); conditions: higher = more signal, called active from +8 up or from −8 down; also: test concentration not given here
[5] = target: Torsin-1A-interacting protein 2 (Homo sapiens) (UniProt Q8NFQ8); test: LULL1 binders on small-molecule microarray, primary screen, cell lysate, human LULL1 lysate, 635/667 nm fluorescence (AID 1092); conditions: hLULL1 lysate binding, 635 nm fluorescence, higher = more signal;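 also: probe is lysate of COS7 cells overexpressing human LULL1; score merges per-feature 667 nm fluorescence with signal-to-noise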
[6] = E. coli growth modulation, two-sided OD650, primary screen, E. coli filamentation project, strain DRC41, 24 h (AID 1093); conditions: OD650, 24 h, higher = more signal, called active from +8 up or from −8 down;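 also: MC1000 strain lacking acrAB efflux and sulA so SOS filamentation is blocked; test concentration not given here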
[7] = small-molecule microarray binders of probe aLefty2, primary screen, biochemical, biotinylated probe, 635/667 nm fluorescence (AID 1094); conditions: higher = more signal;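 also: score merges spot fluorescence near 667 nm with spot signal-to-noise ratio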
[8] = tested on: Noggin (protein binding on small-molecule microarray); test: Noggin binders on small-molecule microarray, primary screen, biochemical, 635/667 nm fluorescence (AID 1095); conditions: 635 nm fluorescence, higher = more signal;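 also: score merges 667 nm feature fluorescence with signal to noise over triplicate slides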
[9] = target: Neurogenic locus notch homolog protein 3 (Homo sapiens) (UniProt Q9UM47); test: NOTCH3 binders on small-molecule microarray, primary screen, biochemical, 635/667 nm fluorescence (AID 1096); conditions: NOTCH3 binding, 635 nm fluorescence, higher = more signal
[10] = small-molecule microarray binders of probe aEGFR, primary screen, biochemical, biotinylated probe, 635/667 nm fluorescence (AID 1097); conditions: higher = more signal;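 also: probe is a biotinylated anti-EGFR antibody binding compounds printed on slides; score combines fluorescence near 667 nm and signal to noise of each spot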
[11] = tested on: Plasmodium falciparum Sir2 (PF13_0152, Sir2A); test: pfSir2 binders on small-molecule microarrays, primary screen, biochemical, small-molecule microarray, 635 nm fluorescence (AID 1098); conditions: small-molecule microarray binding, fluorescence 635 nm; higher = more signal;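 also: score merges spot fluorescence intensity with its signal-to-noise ratio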
[12] = small-molecule microarray binders of probe aDKK1, primary screen, biochemical, biotinylated probe, 635/667 nm fluorescence (AID 1099); conditions: higher = more signal;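 also: score merges 667nm spot fluorescence with signal to noise across triplicate slides; reference of the scale not given here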
[13] = small-molecule microarray binders of probe aCHRDL2, primary screen, biochemical, biotinylated probe, 635/667 nm fluorescence (AID 1100); conditions: higher = more signal
[14] = splicing luciferase reporter signal modulators, primary screen, spliceosome inhibition project, cell-based, HEK293, splice +/- reporter (AID 1101); conditions: luminescence, 24 h, higher = more signal, called active from +8 up or from −8 down;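 also: HEK293 cells carrying a splicing-competent luciferase reporter gene; test concentration not given here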
[15] = target: Fibroblast growth factor 10 (Homo sapiens) (UniProt O15520); test: FGF10 binders on small-molecule microarrays, primary screen, biochemical, small-molecule microarray, 635 nm fluorescence (AID 1102); conditions: FGF10 binding, fluorescence 635 nm, higher = more signal
[16] = tested on: glycogen synthase kinase-3 (GSK3A per assay name; protocol says GSK3B); test: GSK3 binders on small-molecule microarrays, primary screen, biochemical, small-molecule microarray, 635 nm fluorescence, GSK3A (AID 1103); conditions: small-molecule microarray binding, fluorescence 635 nm; higher = more signal; also: the record names both GSK3A and GSK3B
[17] = target: Epidermal growth factor receptor (Homo sapiens) (UniProt P00533); test: EGFR binders on small-molecule microarrays, primary screen, biochemical, small-molecule microarray, 635 nm fluorescence (AID 1104); conditions: EGFR binding, higher = more signal;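 also: score merges 667 nm emission intensity with spot signal to noise over triplicate slides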
[18] = target: Follistatin-related protein 3 (Homo sapiens) (UniProt O95633); test: FSTL3 binders on small-molecule microarrays, primary screen, biochemical, small-molecule microarray, 635 nm fluorescence (AID 1105); conditions: FSTL3 binding, higher = more signal;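 also: score merges emission near 667 nm and signal to noise per printed spot across three slides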
[19] = target: Dickkopf-related protein 1 (Homo sapiens) (UniProt O94907); test: DKK1 binders on small-molecule microarrays, primary screen, biochemical, small-molecule microarray, 635 nm fluorescence scan (AID 1106); conditions: DKK1 binding, higher = more signal;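 also: score merges emission near 667 nm with signal to noise over three replicate slides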
[20] = tested on: Inhibin beta A chain (activin A); test: INHBA (activin A) binders on microarrays, primary screen, biochemical, small-molecule microarray, 635 nm fluorescence scan (AID 1107); conditions: small-molecule microarray binding, higher = more signal;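 also: mouse activin A protein probed at 4.33 µg/mL on printed slides; score merges bound-protein fluorescence near 667 nm with spot signal-to-noise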

Epidermal growth factor receptor (Homo sapiens), sequence (P00533 whole entry, looked up): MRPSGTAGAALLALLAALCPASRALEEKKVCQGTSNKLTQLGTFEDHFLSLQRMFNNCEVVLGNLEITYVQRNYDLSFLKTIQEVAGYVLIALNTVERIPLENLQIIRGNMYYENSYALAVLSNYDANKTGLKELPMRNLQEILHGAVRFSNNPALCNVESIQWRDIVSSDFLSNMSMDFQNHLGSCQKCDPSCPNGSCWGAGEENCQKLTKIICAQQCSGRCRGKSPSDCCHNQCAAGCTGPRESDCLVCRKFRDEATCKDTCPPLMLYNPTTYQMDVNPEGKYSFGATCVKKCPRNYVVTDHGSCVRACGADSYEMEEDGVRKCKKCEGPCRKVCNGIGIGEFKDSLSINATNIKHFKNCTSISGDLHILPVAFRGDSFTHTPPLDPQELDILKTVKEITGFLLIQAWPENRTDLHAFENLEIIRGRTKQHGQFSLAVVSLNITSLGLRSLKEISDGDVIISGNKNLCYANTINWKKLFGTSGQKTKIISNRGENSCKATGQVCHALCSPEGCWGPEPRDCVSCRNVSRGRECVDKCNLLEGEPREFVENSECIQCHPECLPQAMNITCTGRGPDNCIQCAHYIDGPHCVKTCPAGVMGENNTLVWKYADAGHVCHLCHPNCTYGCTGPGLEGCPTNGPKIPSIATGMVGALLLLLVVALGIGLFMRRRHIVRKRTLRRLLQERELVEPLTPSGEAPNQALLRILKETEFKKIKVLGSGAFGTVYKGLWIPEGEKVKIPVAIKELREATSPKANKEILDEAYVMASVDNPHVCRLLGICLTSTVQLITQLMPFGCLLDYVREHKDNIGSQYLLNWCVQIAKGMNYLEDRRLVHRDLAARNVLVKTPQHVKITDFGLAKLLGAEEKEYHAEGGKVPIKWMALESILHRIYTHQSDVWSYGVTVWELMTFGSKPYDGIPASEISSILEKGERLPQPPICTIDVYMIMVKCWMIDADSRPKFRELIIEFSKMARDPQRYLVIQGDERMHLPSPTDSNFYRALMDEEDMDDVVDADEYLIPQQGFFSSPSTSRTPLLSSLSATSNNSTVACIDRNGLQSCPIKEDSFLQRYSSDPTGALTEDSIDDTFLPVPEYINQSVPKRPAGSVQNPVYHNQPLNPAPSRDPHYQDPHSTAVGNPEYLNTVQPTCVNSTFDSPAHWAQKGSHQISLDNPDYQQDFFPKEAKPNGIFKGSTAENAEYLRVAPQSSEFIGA
Fibroblast growth factor 10 (Homo sapiens), sequence (O15520 whole entry, looked up): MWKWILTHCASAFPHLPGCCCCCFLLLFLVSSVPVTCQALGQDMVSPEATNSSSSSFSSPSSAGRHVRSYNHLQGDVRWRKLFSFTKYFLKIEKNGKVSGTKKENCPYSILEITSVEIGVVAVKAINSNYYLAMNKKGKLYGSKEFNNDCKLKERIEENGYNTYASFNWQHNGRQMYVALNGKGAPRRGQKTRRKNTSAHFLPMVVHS
Neurogenic locus notch homolog protein 3 (Homo sapiens), sequence (Q9UM47 whole entry, looked up): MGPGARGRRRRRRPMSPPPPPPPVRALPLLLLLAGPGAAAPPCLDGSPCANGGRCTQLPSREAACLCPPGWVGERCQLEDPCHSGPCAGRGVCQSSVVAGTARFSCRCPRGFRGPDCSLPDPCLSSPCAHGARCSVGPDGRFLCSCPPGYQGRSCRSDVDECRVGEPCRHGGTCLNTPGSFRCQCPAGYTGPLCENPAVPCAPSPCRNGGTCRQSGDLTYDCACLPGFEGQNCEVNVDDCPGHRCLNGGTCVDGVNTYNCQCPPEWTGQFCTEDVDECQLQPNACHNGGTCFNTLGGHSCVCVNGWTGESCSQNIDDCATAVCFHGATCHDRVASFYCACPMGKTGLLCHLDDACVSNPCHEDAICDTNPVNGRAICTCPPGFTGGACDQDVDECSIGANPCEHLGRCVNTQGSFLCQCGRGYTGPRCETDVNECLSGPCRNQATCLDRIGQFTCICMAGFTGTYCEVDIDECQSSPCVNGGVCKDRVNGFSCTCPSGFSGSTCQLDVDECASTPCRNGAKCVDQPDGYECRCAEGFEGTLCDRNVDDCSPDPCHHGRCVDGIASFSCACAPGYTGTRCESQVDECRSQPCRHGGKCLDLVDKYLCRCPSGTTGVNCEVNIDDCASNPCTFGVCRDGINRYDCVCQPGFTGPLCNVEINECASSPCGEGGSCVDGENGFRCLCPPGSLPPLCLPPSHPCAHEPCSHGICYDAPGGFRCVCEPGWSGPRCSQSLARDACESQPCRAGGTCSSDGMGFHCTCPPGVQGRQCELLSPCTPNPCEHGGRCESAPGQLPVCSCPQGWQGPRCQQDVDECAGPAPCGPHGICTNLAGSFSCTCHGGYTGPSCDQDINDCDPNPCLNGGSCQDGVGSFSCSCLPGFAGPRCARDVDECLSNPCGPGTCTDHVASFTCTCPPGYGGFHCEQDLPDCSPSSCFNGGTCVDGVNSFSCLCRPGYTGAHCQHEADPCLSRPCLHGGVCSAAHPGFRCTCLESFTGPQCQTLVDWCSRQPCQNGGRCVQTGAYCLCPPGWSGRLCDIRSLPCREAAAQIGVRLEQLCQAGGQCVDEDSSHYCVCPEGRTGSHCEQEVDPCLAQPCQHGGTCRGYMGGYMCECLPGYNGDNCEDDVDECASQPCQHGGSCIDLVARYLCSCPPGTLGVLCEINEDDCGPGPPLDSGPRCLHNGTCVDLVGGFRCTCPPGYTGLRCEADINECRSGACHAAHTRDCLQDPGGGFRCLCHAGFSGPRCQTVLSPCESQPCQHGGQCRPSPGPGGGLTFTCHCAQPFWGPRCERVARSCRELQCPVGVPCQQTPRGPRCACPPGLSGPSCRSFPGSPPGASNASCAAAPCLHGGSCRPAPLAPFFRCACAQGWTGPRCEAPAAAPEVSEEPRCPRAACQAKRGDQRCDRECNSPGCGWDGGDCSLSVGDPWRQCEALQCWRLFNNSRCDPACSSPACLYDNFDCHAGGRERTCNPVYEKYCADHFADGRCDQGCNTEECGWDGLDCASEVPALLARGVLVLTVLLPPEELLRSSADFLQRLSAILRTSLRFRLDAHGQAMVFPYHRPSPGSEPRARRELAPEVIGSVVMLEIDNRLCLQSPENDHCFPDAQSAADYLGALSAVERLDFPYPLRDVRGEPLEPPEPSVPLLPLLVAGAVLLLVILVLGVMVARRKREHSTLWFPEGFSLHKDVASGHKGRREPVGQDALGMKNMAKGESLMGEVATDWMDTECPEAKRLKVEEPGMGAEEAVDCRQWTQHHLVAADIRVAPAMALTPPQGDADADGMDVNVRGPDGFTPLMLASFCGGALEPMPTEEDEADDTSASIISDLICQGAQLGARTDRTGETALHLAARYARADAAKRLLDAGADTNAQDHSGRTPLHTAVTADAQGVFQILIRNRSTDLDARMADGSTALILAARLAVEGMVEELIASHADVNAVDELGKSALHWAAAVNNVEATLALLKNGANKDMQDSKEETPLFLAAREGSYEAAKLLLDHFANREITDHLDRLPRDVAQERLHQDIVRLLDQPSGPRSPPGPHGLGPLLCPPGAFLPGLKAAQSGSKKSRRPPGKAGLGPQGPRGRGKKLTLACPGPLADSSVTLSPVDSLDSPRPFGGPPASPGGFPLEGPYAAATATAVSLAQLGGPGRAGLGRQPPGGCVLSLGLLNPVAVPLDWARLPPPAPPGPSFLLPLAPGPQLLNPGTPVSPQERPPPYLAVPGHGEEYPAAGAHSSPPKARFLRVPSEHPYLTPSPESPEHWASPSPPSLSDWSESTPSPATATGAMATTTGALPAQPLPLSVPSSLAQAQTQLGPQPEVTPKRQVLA
Torsin-1A-interacting protein 2 (Homo sapiens), sequence (Q8NFQ8 whole entry, looked up): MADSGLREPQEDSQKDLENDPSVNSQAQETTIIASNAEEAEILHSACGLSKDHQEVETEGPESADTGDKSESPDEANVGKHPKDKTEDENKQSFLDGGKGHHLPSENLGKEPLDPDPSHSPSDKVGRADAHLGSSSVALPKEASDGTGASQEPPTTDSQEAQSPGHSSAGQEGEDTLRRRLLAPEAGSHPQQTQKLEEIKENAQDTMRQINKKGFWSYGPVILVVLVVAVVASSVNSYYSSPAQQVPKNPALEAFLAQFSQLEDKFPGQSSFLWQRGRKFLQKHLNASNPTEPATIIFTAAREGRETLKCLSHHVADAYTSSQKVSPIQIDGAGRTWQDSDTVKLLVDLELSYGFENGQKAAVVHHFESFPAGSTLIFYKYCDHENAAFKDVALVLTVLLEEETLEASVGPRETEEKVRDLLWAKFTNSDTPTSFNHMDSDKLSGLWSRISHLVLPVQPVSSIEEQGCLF
Follistatin-related protein 3 (Homo sapiens), sequence (O95633 whole entry, looked up): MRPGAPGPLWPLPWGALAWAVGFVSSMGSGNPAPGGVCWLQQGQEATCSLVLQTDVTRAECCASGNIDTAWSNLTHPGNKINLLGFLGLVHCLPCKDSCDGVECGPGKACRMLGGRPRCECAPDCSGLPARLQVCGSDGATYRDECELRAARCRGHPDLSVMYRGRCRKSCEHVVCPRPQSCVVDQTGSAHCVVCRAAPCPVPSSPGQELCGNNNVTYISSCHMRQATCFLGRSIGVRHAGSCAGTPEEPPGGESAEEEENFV
Dickkopf-related protein 1 (Homo sapiens), sequence (O94907 whole entry, looked up): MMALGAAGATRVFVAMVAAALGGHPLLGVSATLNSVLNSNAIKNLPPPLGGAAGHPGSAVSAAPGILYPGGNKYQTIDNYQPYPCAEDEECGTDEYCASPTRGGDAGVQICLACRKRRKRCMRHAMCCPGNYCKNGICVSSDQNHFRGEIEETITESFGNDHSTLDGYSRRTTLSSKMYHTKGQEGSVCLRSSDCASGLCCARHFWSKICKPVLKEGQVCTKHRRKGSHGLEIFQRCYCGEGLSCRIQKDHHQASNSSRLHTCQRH

| SMILES | composite z-score [1] | z-score [2] | z-score [3] | z-score [4] | composite z-score [5] | z-score [6] | composite z-score [7] | composite z-score [8] | composite z-score [9] | composite z-score [10] | composite z-score [11] | composite z-score [12] | composite z-score [13] | z-score [14] | composite z-score [15] | composite z-score [16] | composite z-score [17] | composite z-score [18] | composite z-score [19] | composite z-score [20] |
| --- | --- | --- | --- | --- | --- | --- | --- | --- | --- | --- | --- | --- | --- | --- | --- | --- | --- | --- | --- | --- |
| Cc1ccc([C@@H]2CC=C(C(=O)O)[C@H](c3ccccc3)N2S(=O)(=O)c2ccc(C)cc2)cc1 | 1.55 | -0.0782 (inactive) | -0.249 (inactive) | -0.269 (inactive) | 3.24 | -1.25 (inactive) | 0.755 | -0.971 | 0.673 | 0.0582 | 1.44 | 0.52 | 1.23 | 0.0744 (inactive) | 1.24 | 0.78 | -0.755 | 0.0604 | -1.69 | -0.575 |
| CCCNC(=O)[C@@H]1c2ccccc2C(=O)N(C2CCCCC2)[C@H]1c1ccc(CO)cc1 | 1.53 | -0.104 (inactive) | 1.15 (inactive) | 1.29 (inactive) | 3.01 | -0.358 (inactive) | 0.0511 | 0.771 | 1.1 | 0.0634 | 0.941 | 0.331 | 0.533 | -0.618 (inactive) | 0.965 | 1.3 | 0.432 | 0.958 | 0.315 | 0.397 |
| Cc1ccc(N2C(=O)c3ccccc3[C@](C)(C(=O)NCC(C)C)[C@@H]2c2ccc(CO)cc2)nc1 | -0.644 | 0.42 (inactive) | 0.374 (inactive) | 1.43 (inactive) | -1.71 | -0.277 (inactive) | 0.456 | -1.22 | -1.62 | 0.32 | 1.78 | 0.504 | 0.481 | -0.237 (inactive) | -0.587 | -0.856 | -0.45 | -0.775 | -0.29 | 1 |
| C=C(COC)/C(=C/C[C@@H](OC(=O)c1ccncc1)c1ccc(OCCO)cc1)c1cc(C(=O)OC)ccc1OC | 1.57 | -1.08 (inactive) | -2.06 (inactive) | -1.83 (inactive) | 2.75 | 2.15 (inactive) | -0.0903 | 0.861 | 1.12 | -0.0129 | 1.3 | 0.318 | 0.421 | -1.43 (inactive) | 0.635 | 1.25 | 0.16 | 0.461 | 0.214 | 0.147 |
| C[C@@H]1CC[C@H]2C(=O)N3CCC[C@H]3C(=O)N2[C@H]1c1ccc(Br)cc1 | -0.455 | 0.233 (inactive) | -0.228 (inactive) | -0.0146 (inactive) | 0.178 | 0.784 (inactive) | -0.207 | 0.49 | -0.383 | -0.166 | 0.654 | -0.178 | -0.439 | -0.931 (inactive) | 0.125 | 0.267 | 0.0436 | 0.0529 | 0.526 | 0.38 |
